In PubChem BioAssay (EPA / NIEHS):
Activity calls are given as the source filed them. The calls were made as follows: active = hit-call score of the fitted dose curve at least 0.9, where 1 is the maximum; inactive = score below 0.9.

Experiment: ATG_Sox_CIS: Attagene CIS-FACTORIAL HepG2 Assay for human SRY-box transcription factor (SOX) (AID 2282960)
Details: HepG2 Attagene cis-factorial SOX reporter, mRNA; actives raise or lower the signal
Method: ATG_CIS is a cell-based, multiplexed-readout assay that uses HepG2, a human liver cell line, with measurements taken at 24 hours after chemical dosing in a 24-well plate.ATG_Sox_CIS is one of 52 assay component(s) measured or calculated from the ATG_CIS assay. It is designed to make measurements of mRNA induction, a form of inducible reporter, as detected with fluorescence intensity signals by Reverse transcription polymerase chain reaction (RT-PCR) and Capillary electrophoresis technology.Data from the assay component ATG_Sox_CIS was analyzed into 1 assay endpoint. This assay endpoint, ATG_Sox_CIS, was analyzed with bidirectional fitting relative to DMSO as the negative control and baseline of activity. Using a type of inducible reporter, measures of mRNA for gain or loss-of-signal activity can be used to understand the reporter gene at the transcription factor-level as they relate to the gene SOX1. Furthermore, this assay endpoint can be referred to as a primary readout, because this assay has produced multiple assay endpoints where this one serves a reporter gene function. To generalize the intended target to other relatable targets, this assay endpoint is annotated to the dna binding intended target family, where the subfamily is HMG box protein.
Human liver HepG2 cells are transiently transfected with multiple reporter transcription units (MRTUs) in 6-well plates using FuGene 6 reagent (Roche; 3 ml FuGene/1 mg DNA). The MRTU constructs are regulated by a cis-regulating element (promoter). […] A major difference between the CIS and TRANS system is that in CIS activities of endogenous TFs are measured, whereas the TRANS assay evaluates changes in activities of exogenous, chimeric NR-Gal4 proteins. […] At the end of 24 hour incubation, total RNA was isolated using TriZol reagent (Invitrogen). The isolated RNA is then reverse-transcribed using oligo(dT) primer and Mo-MLV reverse transcriptase (Invitrogen) with DNAse I (Ambion) treatment for 30 min. The one-tenth of the produced cDNA was amplified by PCR using Taq DNA polymerase (Invitrogen) and two reporter sequence-specific primers. The PCR products were fluorescently labeled by primer extension with 6-arboxyfluorescein (6-FAM) 5'-labeled reporter sequence-specific primer (2 min at 95 C, 20 s at 68 C and 10 min at 72 C) and these products were digested with 5U of HpaI (New England Biolabs) for 2h at 37 C. The fragments were purified using Qiaquick PCR columns (Qiagen), analyzed on an ABI 3130xL genetic analyzer (Applied Biosystems) with peak positions identified by using a set of X-rhodamine (ROX)-labeled MapMarker1000 molecular weight standards (BioVentures). The raw capillary electrophoresis data was processed using Attagraph software (Attagene).
For Cn1ccnc1, the outcome was “inactive”. In the case of CC(C)c1ccc2ncccc2c1, the outcome is reported as “inactive”. With CCCCCCOc1ccc(N)cc1 the outcome was “inactive”. With C=CC(=O)OCCCCCCOC(=O)C=C the outcome was “inactive”. With C[Si]1(C)O[Si](C)(C)O[Si](C)(C)O[Si](C)(C)O[Si](C)(C)O1 the outcome was “inactive”. In the case of CCCCNS(=O)(=O)c1ccc(C)cc1, the outcome is reported as “inactive”. For Cc1c(C(=O)c2c[nH]n(C)c2=O)ccc(S(C)(=O)=O)c1C1=NOCC1, the outcome was “inactive”. For CC(C)[N+](C)(CCOC(=O)C1c2ccccc2Oc2ccccc21)C(C)C, the outcome was “inactive”. For CN(C)Cc1cc(CN(C)C)c(O)c(CN(C)C)c1, the outcome was “inactive”. With O=C1CCCN1C1CCCCC1 the outcome was “inactive”. For O=C(O)CC(C(=O)O)S(=O)(=O)O (stereo not given), the outcome was “inactive”. In the case of CC(C)=CCCC(C)=CC#N, the outcome is reported as “inactive”. With CC=C(C)C(C)=O the outcome was “inactive”. In the case of COc1ccc(C(=O)/C(Br)=C\C(=O)O)cc1, the outcome is reported as “inactive”. In the case of CCCCOCCOCCOC(C)=O, the outcome is reported as “inactive”. For CC(=O)OCc1ccccc1, the outcome was “inactive”. For CC(C)(CO)COC(=O)C(C)(C)CO, the outcome was “inactive”. With CCCC=C(C=O)CC the outcome was “inactive”. For C/C=C/C=C/CCCCCCCO, the outcome was “inactive”. With CC1=CCC(C(C)C)C=C1 (stereo not given) the outcome was “inactive”. With CC1CC(=O)CC(C)(C)C1 (stereo not given) the outcome was “inactive”. In the case of COc1cc(O)c(C(=O)c2ccccc2)cc1S(=O)(=O)O, the outcome is reported as “inactive”. For CC/C=C\C/C=C\C/C=C\CCCCCCCC(=O)OC, the outcome was “inactive”. For C=C(C)OC(C)=O, the outcome was “inactive”. In the case of CC(C)=CCl, the outcome is reported as “inactive”. In the case of O=C1c2ccccc2C(=O)c2cc(S(=O)(=O)O)ccc21, the outcome is reported as “inactive”. In the case of CC(C)CC(=O)OCc1ccccc1, the outcome is reported as “inactive”. For CC(=O)c1ccccc1O, the outcome was “inactive”. For CC(=O)CCC=C(C)C, the outcome was “inactive”. In the case of C=CC(=O)NCOCCCC, the outcome is reported as “inactive”. In the case of CCCCOCC(C)O (stereo not given), the outcome is reported as “inactive”. For CO[Si](C)(C)OC, the outcome was “inactive”. With CCOC(=O)CC(=O)c1ccccc1 the outcome was “inactive”. In the case of COC(=O)C=Cc1ccccc1, the outcome is reported as “inactive”. In the case of CCCCc1ccc(Cl)cc1, the outcome is reported as “inactive”. In the case of CC(CC(C)C)=NO, the outcome is reported as “inactive”. With C=C[Si](OCCOC)(OCCOC)OCCOC the outcome was “inactive”. With CCC(C)C(=O)OCCc1ccccc1 (stereo not given) the outcome was “inactive”. In the case of CCCCCCCCCCCCCc1ccccc1, the outcome is reported as “inactive”. For CCC(C)(O)CCCC(C)C (stereo not given), the outcome was “inactive”.
